Bioassay records deposited in PubChem BioAssay by National Center for Advancing Translational Sciences (NCATS).
This is a sample that favours compounds with a hit; in the whole collection about 3.6% have one here.
Hsp90 Hop PPI: qHTS Assay for Disrupters of an Hsp90 Co-Chaperone Interaction; Hsp90 C-terminal peptide / TPR2A (Hop) interaction, human; AlphaScreen TPR2A-His6 binding biotin-Hsp90 C-terminal peptide; Potency, µM (doses to about 57 µM), without a hit: top-dose activity change, negative = inhibition; hit rate 0.44% among 71,000; AID 595, 2007; active means well fitted curve in either direction with a large enough effect; inconclusive means small, poorly fitted or top-dose-only effect, or another doubt; further: on the % scale 0 is the no-effect control and ±100 the full control effect
IkB sig inh: IkB Signaling; ABC-DLBCL IkBa-CBG/CBR dual luciferase ratio, 4 h; response scale: scaled: untreated 0%, proteasome inhibitor 100%; hit rate 0.04% among 110,000; AID 445, 2006; Potency, µM (top dose mostly 57.1 µM), for inactives: at the top dose IkBa stabilization activation; active means well fitted curve in the direction sought with a large enough effect in the signal ratio, not every such curve was filed as active; inconclusive means small, poorly fitted or top-dose-only effect, or a change in a side signal; the % refers to the signal ratio;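 further: the direction sought is a rising ratio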
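Luminescence ratio of IκBα-fused green versus native red beetle luciferase in OCI-Ly3 cells, 4 h post-doxycycline with compound; red signal alone, scaled from basal (0%) to zero light (-100%), flagged nonspecific or cytotoxic effects.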
Tau fil binding: qHTS Assay for Tau Filament Binding | Microtubule-associated protein tau (Homo sapiens), P10636 | recombinant tau filaments, thioflavin S fluorescence, 15 h; filaments grown with octadecylsulfate alongside compound | Potency, µM (doses to about 57.1 µM), for the others: at the top dose activity change, negative = inhibition | hit rate 2% among 71,000 | AID 596, 2007;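 further: on the % scale 0 is the no-effect control and ±100 the full control effect; actives lower thioflavin S fluorescence by blocking filaments or displacing dye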
Target sequence (P10636 whole entry, looked up): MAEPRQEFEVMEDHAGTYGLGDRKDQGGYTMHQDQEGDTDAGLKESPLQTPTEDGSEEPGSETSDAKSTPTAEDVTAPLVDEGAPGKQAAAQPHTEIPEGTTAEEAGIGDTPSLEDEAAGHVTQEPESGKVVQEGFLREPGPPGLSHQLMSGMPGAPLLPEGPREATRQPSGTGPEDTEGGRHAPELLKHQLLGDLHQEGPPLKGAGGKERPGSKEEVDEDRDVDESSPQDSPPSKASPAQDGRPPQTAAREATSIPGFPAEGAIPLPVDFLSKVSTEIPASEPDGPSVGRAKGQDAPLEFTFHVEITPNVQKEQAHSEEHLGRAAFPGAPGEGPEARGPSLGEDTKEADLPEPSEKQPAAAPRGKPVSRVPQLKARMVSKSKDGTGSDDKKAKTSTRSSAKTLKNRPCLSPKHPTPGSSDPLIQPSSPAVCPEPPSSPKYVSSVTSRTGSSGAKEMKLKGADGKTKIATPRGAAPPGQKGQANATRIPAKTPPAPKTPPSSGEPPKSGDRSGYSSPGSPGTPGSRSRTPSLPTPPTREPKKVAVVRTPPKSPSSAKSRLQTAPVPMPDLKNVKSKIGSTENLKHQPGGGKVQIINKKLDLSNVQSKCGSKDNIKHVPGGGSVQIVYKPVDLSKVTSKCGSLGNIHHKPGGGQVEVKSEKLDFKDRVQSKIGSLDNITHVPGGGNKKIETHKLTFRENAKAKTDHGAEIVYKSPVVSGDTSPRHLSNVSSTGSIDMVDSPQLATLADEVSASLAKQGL
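Recombinant tau protein (human, 1 uM final) plus 30 uM ODS in HEPES pH 7.4 with NaCl, DTT and thioflavine S. Compound present from the start; fluorescence at 510 nm after 15 h, 37 C.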
ALOX15 inhib: qHTS Assay for Inhibitors of 15-hLO (15-human lipoxygenase); Polyunsaturated fatty acid lipoxygenase ALOX15 (Homo sapiens), P16050; purified 15hLO-1, xylenol orange hydroperoxide absorbance; Potency, µM (titrated, usually from 57.1 µM), without a hit: top-dose activity change, negative = inhibition, actives largely listed as inhibitors; hit rate 1.4% among 74,000; AID 887, 2007; further: on the % scale 0 is the no-effect control and ±100 the full control effect; nearly all actives have a fitted effect of over 55% in size
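Readout: Fe(III)-xylenol orange absorbance, 573-to-405 nm ratio as reaction progress. Enzyme 40 nM purified human 15hLO-1, substrate 50 uM arachidonic acid, 6 min RT after 15 min compound preincubation; Hepes pH 7.5 buffer with Triton X-100.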
CRE-bla Fsk: Cell signaling CRE-BLA (Fsk stim); hit rate 2.5% among 71,000; AID 662, 2007; CHO CRE-bla reporter (cAMP response element driving beta-lactamase), forskolin EC10, beta-lactamase ratio; Potency, µM (series often up to 38.2 µM), without a hit: at the top dose activity change, negative = inhibition, usual class: activators; active means well fitted activation curve with a large enough effect in the signal ratio, with a control signal flat, not every such curve was filed as active; inconclusive means small, poorly fitted or top-dose-only effect, or effect the other way, or a change in a side signal; the % refers to the signal ratio; further: % of control where 0% means no effect
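CRE-bla CHO reporter cells treated with compound titration plus EC10 NKH 477 (water-soluble forskolin), incubated 3 h at 37 °C; CCF4 loading 2 h at room temperature, 460/530 nm emission ratio read, AC50 values derived for positive or negative modulators.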
* = called active by the depositor; i = inactive; u = inconclusive; x = not tested or not shown; ! = not active in a repeat; [ ] = remark or other dose. Unless noted, the call rests on the fitted dose curve; in most records, active means well fitted curve in the direction sought with a large enough effect; inconclusive means small, poorly fitted or top-dose-only effect, or another doubt; inactive means no such curve, though single readings can be large; an effect the other way counts as inactive or inconclusive. Potency means the concentration at half of the fitted maximal effect.

SMILES | Hsp90 Hop PPI | IkB sig inh | Tau fil binding | ALOX15 inhib | CRE-bla Fsk
CCC(c1nnnn1C1CCCCC1)N(Cc1ccco1)Cc1cc2ccc(OC)cc2[nH]c1=O (stereo unspecified) | -9% | u | 40% | -17% | u
COc1cccc(CNc2nc3ccccc3n2CCN2CCCCC2)c1OC | -3% | 2% | 5% | 3% | 10µM*
CCOc1ccc(C(=O)Nc2ccc3nn(-c4ccc(OC)c(Cl)c4)nc3c2)cc1 | x | 0% | x | x | x
CC1=C(C)C(=O)NC(Nc2nc(C)c3cc(C)cc(C)c3n2)N1 (stereo unspecified) | -7% | -1% | -18% | 0% | 0.79µM*
C[C@@H](c1ccccc1)N1C(=O)[C@H]2[C@H]3[C@H](O)[C@H](O)C/C(=N/OC[C@@H](O)COCc4ccco4)[C@H]3CC[C@@H]2C1=O | x | x | x | 4%[11.4 µM] | x
C=CCc1c(C)nc(SC)nc1Nc1ccc(C(=O)O)cc1 | -3% | 1% | -9% | 2% | u
CCOC(=O)c1c(CN2CCCCC2)n(C)c2cc(Br)c(O)c(CN(C)C)c12 | -9% | 2% | 18% | -11% | 7%
N#Cc1c(NCCCO)nc(NCc2ccccc2)c2c1CCN(Cc1ccccc1)C2 | -21% | 4% | 177% | 5µM* | -23%
Cc1ccc(CNC(=O)CCCc2nnc3n(CC(C)C)c(=O)c4sccc4n23)cc1 | x | 1% | x | x | x
CNc1sc(C(=O)c2cccs2)c(N)c1-c1nc2ccccc2s1 | u | u | 5µM* | u | u
Cc1nc2cnc(Nc3ccccc3)nc2n(CCC#N)c1=O | -1% | 1%[11.4 µM] | 0% | 6% | u
Cc1ccc(-c2nn(CC(=O)NCCN3CCOCC3)c(=O)c3ccccc23)cc1 | -2% | 3% | 6% | 11% | -6%
COc1ccc2nc(N3CCCCC3)c(C#N)cc2c1 | 25µM* | -3% | i | 25µM* | u
N#C/C(C(N)=O)=c1/ccc2c(c1)N1C3=C(CCCC3)CC3CCCCC31N=2 (stereo unspecified) | u | u | 5µM* | -17% | 8%
COC(=O)CNc1nc(-c2ccncc2)nc2ccccc12 | -1% | 0% | -5% | 2% | 13µM*
O=C(CSc1nc2ccccc2o1)c1cc2ccccc2oc1=O | -20% | u | 25µM* | 22% | -14%
N#CC(C#N)=c1ccc2c(c1)N1C3=C(CCCC3)CC3CCCCC31N=2 (stereo unspecified) | u | -3% | 1.6µM* | 2% | 11%
CCOc1ccccc1NC(=O)C1CCN(S(=O)(=O)c2cccs2)CC1 | x | 3% | x | x | x
NCCCCN | 3% | -1% | -4% | 8% | -7%
COc1cccc(NC(=O)CCN2CCN(CCO)CC2)c1 | x | -5% | x | x | x
C=Cc1c(C)/c2[n-]/c1=C\c1[n-]c(c(CC)c1C)/C=c1\[n-]c3c(c1C)C(=O)C(C(=O)[O-])C=3c1[n-]c(c(C)c1CCC(=O)[O-])\C=2.[Cu].[Na+].[Na+] (stereo unspecified) | x | x | x | 6.3µM* | x
Cc1ccc(CNC(=O)CCCN2C(=O)CCn3nc(-c4cn(C)c5ccccc45)cc32)cc1 | x | 0% | x | x | x
CN(C)c1ncc2nc(-c3ccc(F)cc3)c(=O)n(CCc3ccccc3)c2n1 | -3% | 2%[11.4 µM] | 10% | 5% | u
Nc1ccc(O)c([N+](=O)[O-])c1 | -2% | 0% | u | u | -9%
CN(C)c1ccc(-c2noc(C3CC(=O)N(c4ccc5c(c4)OCCO5)C3)n2)cc1 (stereo unspecified) | x | 6% | x | x | x
SMILES | Hsp90 Hop PPI | IkB sig inh | Tau fil binding | ALOX15 inhib | CRE-bla Fsk
O=C1C2C3C=CC(C3)C2C(=O)N1Cc1ccccc1 (stereo unspecified) | -11% | u | 40% | -14% | 1µM*
O=C(COc1ccccc1)Nc1ccc(C(=O)OCc2cc(=O)n3nc(C4CC4)sc3n2)cc1 | x | 1% | x | x | x
c1cncc(CNc2nc(-c3ccoc3)nc3ccccc23)c1 | -10% | -2%[11.4 µM] | u | u | u
COc1cccc(NC(=O)CSc2nc3n[nH]c(C)c3c(=N)n2-c2cccc(OC)c2)c1 | -8% | u | 27% | -5% | 2.5µM*
COCCn1c(=O)c(-c2ccc(OC)cc2)nc2cnc(N3CCOCC3)nc21 | -5% | -1%[11.4 µM] | 286% | -6% | 2.5µM*
O=C(Nc1ccc2c(c1)OCO2)N1CCN(C/C=C/c2ccccc2)CC1 | u | 1% | -25% | 32µM* | u
COc1ccc(-n2c(=O)c(C)nc3cnc(N(C)C)nc32)cc1 | 0% | 0%[11.4 µM] | -8% | 10% | 13µM*
COc1ccc([C@H]2Sc3ccccc3N(CCN(C)C)C(=O)[C@H]2OC(C)=O)cc1 | u | 3%[25.6 µM] | 1%[25.6 µM] | 4%[25.6 µM] | 6%[17.1 µM]
Cc1sc2nc(SCc3nnc(-c4cccs4)o3)n(C3CCCC3)c(=O)c2c1C | -3% | 1% | 14% | -9% | u
COCCn1c(C)cc(O)c(C(c2ccc(C)cc2)N2CCCCC2)c1=O (stereo unspecified) | x | 0% | x | x | x
S=C(c1ccc(-c2ccc(Cl)c(Cl)c2)o1)N1CCOCC1 | u | 0% | 10µM* | u | 14%
Nc1nc2ccc(Oc3ccccc3)cc2s1 | -1% | -1% | 4% | -2% | 16%
CCCCCCC/C=C\CCCCCCCCC(=O)O | 1% | 20% | u | u | 3%
CC(C)(C)C(=O)/C=C(N)/C=C/c1ccccc1 | -12% | 0% | 25µM* | -14% | -10%
CC/C=C\C/C=C\C/C=C\CCCCCCCC(=O)O | -3% | 8% | 1% | 0.13µM* | -4%
CCC(c1nnnn1Cc1ccco1)N(Cc1cc2cc(C)cc(C)c2[nH]c1=O)CC1CCCO1 (stereo unspecified) | -3% | u | 66% | 10µM* | 10%
CC(C)c1ccc(C2NC(=O)c3c(sc4c3CCN(C)C4)N2)cc1 (stereo unspecified) | x | 0% | x | x | x
Cc1cc(O)c(C(C)C)cc1N=Cc1ccccc1O | -2%[11 µM] | 3%[11.4 µM] | 1%[11.4 µM] | u | 2%[7.6 µM]
COC(=O)c1ccc2c(=O)[nH]c(CN3c4ccccc4CC3C)nc2c1 (stereo unspecified) | -13% | u | u | -16% | u
CC1CCN(CC(=O)Nc2sc3c(c2C#N)CCC3)CC1 | u | -1% | 22% | 25µM* | -1%
CC(=O)C1=C(C)NC(SCC(=O)c2ccc(Cl)c(Cl)c2)=C(C#N)C1c1ccco1 (stereo unspecified) | -12% | u | 1µM* | 13µM* | u
Cc1cc(C(=O)O)ccc1[C@H](N)C(=O)O | -7% | 0% | -27% | -5%[25.6 µM] | u
CC(C)(C)N1C(=O)Cc2c1nc(N)c1c(N)nc(N3CCCCC3CO)c(C#N)c21 (stereo unspecified) | u | u | 7.9µM* | 20µM* | 2.5µM*
O=C1C=CC2=C3c4cc(O)c(O)cc4C[C@@]3(O)COC2=C1O | u | 2%[11.4 µM] | u | x | u
CCOc1ccc(CNCc2c(C(=O)O)c(C)n(Cc3ccc(F)cc3Cl)c2C)cc1 | x | 3% | x | x | x
CCOC(=O)c1cccc(NC(=O)CSc2nnc(CNc3ccc(C)cc3)n2CC)c1 | -9% | u | -15% | 13µM* | 3%
Cc1sc2c(c1C)c(=O)n(-c1ccccc1)c1nnc(C)n21 | x | x | x | 3.2µM* | x
O=c1c(CCc2ccccc2)nc2cncnc2n1Cc1ccccc1Cl | -5% | 1%[11.4 µM] | -24% | -28% | -2%
